Screens: PubChem, National Center for Advancing Translational Sciences (NCATS)
DRD3 agonist = activates the human D3 dopamine receptor; P35462; D3R DiscoveRx beta-arrestin cells, luminescence, 90 min; max activation, %; 410,000 compounds, 0.58% hits; AID 652048; in the data active means max activation above about 30%; further: 0% is about no effect
Target sequence (P35462 whole entry, looked up): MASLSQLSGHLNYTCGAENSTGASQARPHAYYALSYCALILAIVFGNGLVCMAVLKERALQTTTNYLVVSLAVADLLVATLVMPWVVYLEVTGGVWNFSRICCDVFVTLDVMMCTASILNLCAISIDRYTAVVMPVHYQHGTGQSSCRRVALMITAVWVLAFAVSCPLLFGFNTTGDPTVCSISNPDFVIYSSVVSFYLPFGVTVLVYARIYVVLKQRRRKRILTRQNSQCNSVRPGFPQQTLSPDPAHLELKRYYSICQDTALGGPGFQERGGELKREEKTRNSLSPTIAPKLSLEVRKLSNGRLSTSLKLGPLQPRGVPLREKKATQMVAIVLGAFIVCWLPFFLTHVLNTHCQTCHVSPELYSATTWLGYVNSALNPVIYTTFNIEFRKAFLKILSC
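Agonist-mode cell screen: cells plated at 1500/well and incubated overnight at 37 °C, then exposed to library compounds for 90 min at 37 °C. Detection reagent was added for 30–60 min at room temperature, and luminescence was read.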
DT40 TDP1 CPT = DT40-hTDP1 cell growth loss with CPT; chicken DT40 Tdp1-/-;hTDP1 cells + 20 nM CPT, ATP luminescence, 48 h; Potency, µM (titrated, usually from 46.2 µM), inactives show at the top dose activity change, negative = growth inhibition, actives largely listed as inhibitors; 420,000 compounds, 12% hits; AID 686979; further: potency means the concentration at half of the fitted maximal effect; on the % scale 0 is the no-effect control and ±100 the full control effect; nearly all actives have a fitted effect of over 55% in size
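Cell growth measured by CellTiter-Glo luminescence after a minimum 48 h, 37 C compound exposure with 20 nM CPT in Tdp1-knockout DT40 cells stably expressing hTDP1, seeded 400/well; qHTS titration format.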
ClpP mod = qHTS Assay for Activators of ClpP; 340,000 compounds, 1.9% hits; Potency, µM (doses to about 57.5 µM), without a hit: top-dose activity change, negative = active; purified B. subtilis ClpP, FRET peptide cleavage, 20 min; active means well fitted falling curve with a large enough effect; inconclusive means small, poorly fitted or top-dose-only effect; inactive means no such curve, though single readings can be large or run the other way; further: potency means the concentration at half of the fitted maximal effect; the source files actives as falling curves though it sought activators and does not explain the sign; nearly all actives have a fitted effect of over 65% in size
Target sequence (P80244 whole entry, looked up): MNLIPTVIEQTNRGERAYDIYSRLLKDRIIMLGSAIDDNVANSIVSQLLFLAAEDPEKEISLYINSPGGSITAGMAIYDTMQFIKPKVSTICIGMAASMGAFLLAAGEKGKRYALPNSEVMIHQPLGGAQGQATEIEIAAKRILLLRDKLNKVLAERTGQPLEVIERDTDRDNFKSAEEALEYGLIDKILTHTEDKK
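Purified B. subtilis ClpP, 10 microg/mL final in Tris/HCl pH8 with KCl, BSA, glycerol and Tween-20, cleaved an Abz/nitrotyrosine-quenched decapeptide. Fluorescence (ex 320, em 430) was read at 0 and 20 min at room temperature. Delta was normalized to 5.8 microM ADEP and DMSO/no-enzyme controls.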
IL-1B inflam inh = inhibitors of inflammasome signaling (IL-1 beta secretion). THP-1 LPS/ATP IL-1B secretion, AlphaLISA, 16 h; active compounds read low. activity change, % at 57.5 µM. 360,000 compounds, 4.7% hits. AID 743279; in the data active means activity change below about -50%; inconclusive means mostly about -30% to -49%; further: on the % scale 0 is the no-effect control and ±100 the full control effect
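Secreted IL-1B measured by AlphaLISA bead assay after 16 h compound exposure of THP-1 cells; compounds (final up to 57.5 uM) added 1 h before LPS (250 ng/mL) and ATP (1.25 mM) stimulation; lower signal means less secretion.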
DT40 TDP1 no CPT = qHTS for Inhibitors of human tyrosyl-DNA phosphodiesterase 1 (TDP1): qHTS in cells in absence of CPT. DT40 Tdp1-/- hTDP1 cells, no CPT, ATP luminescence, 48 h. Potency, µM (doses to about 46.2 µM), inactives show at the top dose activity change, negative = growth inhibition, usual class: inhibitors. 420,000 compounds, 15% hits. AID 686978, 2013; further: potency means the concentration at half of the fitted maximal effect; on the % scale 0 is the no-effect control and ±100 the full control effect; nearly all actives have a fitted effect of over 55% in size
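DT40 Tdp1-/-;hTDP1 cells, no CPT (DMSO vehicle only), 400 cells/well; compounds pin-transferred; ≥48 hr, 37 °C; CellTiter-Glo 30 min RT dark, luminescence read.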
D3 antag = antagonists of human D3 dopamine receptor | P35462 | 360,000 compounds, 2.5% hits | AID 652054 | max response, negative = inhibition, % | D3R cells, DiscoveRx beta-arrestin luminescence, antagonist mode; active compounds read low; in the data active means max response below about -50%; inconclusive means no clear call, values can overlap the other calls; further: on the % scale 0 is the no-effect control and ±100 the full control effect
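Cells plated overnight at 1500 cells/well, then exposed to library compounds with dopamine controls for 90 minutes at 37 degrees C. DiscoveRx reagent added for 30–60 minutes at room temperature; luminescence read, quantitative HTS format.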
Active calls of the source: *; ? = inconclusive; . = no result given; ! = a repeat was not active. Rows were chosen to be rich in hits. Some 21% of all compounds tested hit in one or more screens of this group. Unless noted, the call rests on the fitted dose curve; in most records, active means well fitted inhibition curve with a large enough effect; inconclusive means small, poorly fitted or top-dose-only effect; inactive means flat fitted curve, though single readings scatter.

SMILES	DRD3 agonist	DT40 TDP1 CPT	ClpP mod	IL-1B inflam inh	DT40 TDP1 no CPT	D3 antag
COc1ccc(-c2nc3ccccc3s2)cc1NC(=O)c1cc2ccccc2o1	-17.4	-11.0%	?	.	-17.7%	.
Cc1cc(C(=O)N/N=C/c2cc(Br)c(Br)o2)n[nH]1	1.0	-12.9%	.	-8.8	-10.2%	3.3
CCCC(=O)N(c1ccc2oc(C)c(C(C)=O)c2c1)S(=O)(=O)c1ccc(C)c([N+](=O)[O-])c1	-0.9	18.4µM*	1.0%	9.4	16.4µM*	9.5
CCCn1ccc2c(OCC(=O)Nc3ccccc3OCC)cccc2c1=O	5.9	20.6µM*	?	.	11.6µM*	.
COc1ccc(-c2nn(-c3ccccc3)cc2/C=N/NC(=S)NC(C)C)cc1OC	12.5	23.1µM*	-12.2%	?	18.4µM*	60.4
COc1ccc2c(c1)C(=NO)c1cc(OC)ccc1-2	3.3	?	-1.0%	?	?	2.9
CC(=O)c1cccc(NC(=S)N2CCN(S(=O)(=O)c3ccc(F)cc3)CC2)c1	-2.1	23.5%	.	-7.0	-10.5%	1.2
COc1ccc(C(=O)c2ccc(OC)c(OC)c2)cc1OC	5.8	?	0.2%	-0.4	?	9.4
Cc1c(C(=O)Nc2cccc(Cl)c2)oc2ccc(S(=O)(=O)N3CCCCCC3)cc12	-1.0	23.1µM*	-22.0%	.	?	.
CCn1c(CCl)nc2cc(S(=O)(=O)N3CCOCC3)ccc21	-3.7	7.31µM*	-1.3%	-100.7*	2.91µM*	-8.2
CCOC(=O)[C@H]1[C@H]2COc3ccc(Br)cc3[C@@H]2N2C(=O)CN(Cc3ccccc3)C(=O)[C@@]12C	-2.9	?	1.2%	-25.7	25.9µM*	12.0
N#CCCn1c(=O)c(-c2cccs2)nc2cnc(Oc3cccc(Cl)c3)nc21	.	-14.7%	.	.	?	.
Cc1cccc(N2CCN(CC(O)COc3ccc(Cl)cc3)CC2)c1 (centres undefined)	2.5	?	-1.0%	?	13µM*	-80.2*
NC(=O)Cn1c(=O)n(-c2ccc(F)c(Cl)c2)c(=O)c2sc3ccccc3c21	9.7	-15.3%	4.2%	.	?	.
CCC(CC)COC(=O)C1=C(C)NC(=O)NC1c1ccc(N(C)C)cc1 (centres undefined)	-4.7	?	-4.4%	?	20.6µM*	0.9
CCOc1ccc(S(=O)(=O)N2CCN(CC(O)COc3cccc([N+](=O)[O-])c3)CC2)cc1 (centres undefined)	-34.3	14.6µM*	-4.5%	?	23.1µM*	0.0
O=c1nc(-c2ccccc2)c2cc(Cl)ccc2[nH]1	6.7	?	?	-19.1	1.3µM*	10.4
Cc1cc2n(n1)C(c1ccccc1)CC(c1ccc(Br)cc1)=N2 (centres undefined)	-5.8	16.4µM*	-4.9%	?	?	-8.4
NNc1nc(-c2ccccc2)cc(-c2ccccc2O)n1	-86.1	?	-1.6%	-8.8	?	-99.5*
CCOc1ncccc1C(=O)N1CCN(c2ccc(C(F)(F)F)cn2)CC1	0.7	?	.	28.1	10.3µM*	-6.3
Cc1ccc(C)c2c1cc(C)c1nnc(SCc3ccccn3)n12	0.2	1.8%	-1.8%	0.0	11.4%	18.5
COc1cc(C(=O)NNC(=O)/C=C/c2ccccc2)cc(OC)c1OC	-10.0	-0.6%	.	-73.8*	-21.9%	0.9
Cc1c(C=N)c(O)n(C)c(=O)c1C#N	1.0	-1.8%	-2.8%	11.2	3.5%	18.6
CC(N=C1NS(=O)(=O)c2ccccc21)C(=O)NCc1ccc(F)cc1 (centres undefined)	-8.1	8.2%	-2.0%	19.9	-17.5%	8.0
CC1(C)CC(=O)c2c(-c3cccs3)n[nH]c2C1	-2.6	-20.7%	25.1µM*	-7.2	-2.9%	-17.2
SMILES	DRD3 agonist	DT40 TDP1 CPT	ClpP mod	IL-1B inflam inh	DT40 TDP1 no CPT	D3 antag
Cc1c(O)c(CN2CCCCC2)cc2c1oc(=O)c1ccccc12	-13.5	?	-9.5%	?	25.9µM*	-1.1
CCCCn1c(N)c(N(Cc2ccccc2OC)C(=O)c2ccc(N3CCCC3=O)cc2)c(=O)[nH]c1=O	1.5	-12.9%	1.1%	3.4	2.4%	3.4
Cc1cc(F)ccc1NC(=O)C(c1ccccc1)N1Cc2ccccc2C1=O (centres undefined)	-17.4	2.5%	4.9%	.	-12.3%	.
S=c1[nH]ccn1-c1c(Cl)cccc1Cl	2.6	-4.8%	.	29.3	1.7%	4.6
COc1ccc(C2c3c(oc4ccccc4c3=O)C(=O)N2c2nc(C)c(C)s2)cc1 (centres undefined)	-5.2	9.7%	0.6%	.	3.4%	.
Cc1ccc([N+](=O)[O-])cc1S(=O)(=O)NCC1COc2ccccc2O1 (centres undefined)	2.2	?	0.1%	12.5	-15.8%	0.8
O=c1[nH][nH]cc1C=Nc1ccccc1O	3.8	?	2.0%	10.1	?	21.5
Cc1cccc(C)c1-n1ncc(C(=O)NCCCN2CCC(C)CC2)c1C1CCN(C(=O)OC(C)(C)C)CC1	-20.5	?	1.7%	.	20.6µM*	.
O=C(CC(c1cccs1)N1Cc2ccccc2C1=O)Nc1cccc(F)c1 (centres undefined)	-12.4	?	1.4%	.	?	.
CCCCNC(=S)Nc1ccc(C(F)(F)F)cc1	-3.6	?	.	-93.7*	?	19.3
C[C@@H]1CN([C@H](C)CO)C(=O)c2cc(C#CC3CC3)cnc2O[C@H]1CN(C)S(C)(=O)=O	-10.8	-12.8%	-6.7%	11.7	-15.8%	-20.1
CC(C)c1ccc(/C=C/C(=O)Nc2ccc(CN3CCOCC3)cc2)cc1	2.9	8.2µM*	.	-93.8*	13µM*	6.0
CCOC(=O)c1ccccc1NC(=O)Cn1c(-c2nonc2N)nc2ccccc21	-4.8	0.82µM*	-2.0%	36.9	0.92µM*	27.5
CCCN1C(=O)/C(=C/c2ccc(N3CCCC3)c(C)c2)NC1=S	0.7	16.4µM*	0.8%	-25.3	20.6µM*	?
O=c1[nH]cnc2c1ncn2C1OC(CO)C(O)C1O (centres undefined)	14.5	0.581µM*!	0.6%	-3.5	0.82µM*!	-11.7
O=C1C2ON(c3ccccc3)C(c3cccnc3)C2C(=O)N1c1ccccc1 (centres undefined)	6.7	7.0%	0.9%	1.4	10.9%	-2.0
C=CCn1c(SCc2c(C(=O)OC)sc(N)c2C(=O)OC)nnc1-c1ccc(Br)cc1	4.6	?	-1.1%	-9.8	18.4µM*	-7.8
COc1ccc(-c2noc(N3CCC(C(=O)Nc4ccccc4OC)CC3)n2)cc1	4.0	?	1.3%	-25.4	?	19.0
COc1cc(OC)cc(-c2c(-c3cccs3)c3cc(-c4ccc(C(N)=O)cc4)ccc3n2C)c1	38.9*	?	4.2%	17.4	16.4µM*	71.2
COc1ccc(OCC(O)CN2CCN(c3ccc(Cl)cc3)CC2)cc1 (centres undefined)	4.7	-24.4%	-0.3%	14.7	?	?
C[C@H]1CN([C@@H](C)CO)S(=O)(=O)c2ccc(Br)cc2O[C@H]1CN(C)Cc1ccccc1	6.6	?	0.6%	-9.4	?	28.6
